Measurements taken from PubChem BioAssay (NCATS).
Several values for one entry are separate records, joined by “and”; a condition that tells them apart may be missing. Equal values may be shown once. Results filed as inconclusive are left out. Activity calls are given as the source filed them. Calls come from the whole dose curve; as a rule, active = well fitted curve in the direction sought with a large enough effect; inconclusive = small, poorly fitted or top-dose-only effect, or another doubt; inactive = no such curve, though single readings can be large; an effect the other way counts as inactive or inconclusive.

Tests used:
[1] = Viability qHTS for spleen associated tyrosine kinase inhibitor (SYKi) drug resistant MV4-11 cells (AID 1963824); details: SYKi-resistant MV4-11 viability, CellTiter-Glo, 72 h; series mostly up to 45 µM; note: nearly all actives have a fitted effect of over 35% in size
Procedure, shortened: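 SYK-inhibitor-resistant MV4-11 AML cells were seeded at 500 per well onto compound and cultured 72 hours (37 °C, 5% CO2). CellTiter-Glo was then added, and after 10 min at room temperature, luminescence gave viability.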

[2] = Cellular viability qHTS for adrenocortical cancer (ACC) cell line SW-13 (AID 1963989); details: SW-13 ACC cells viability, CellTiter-Glo, 48 h; activity (max response): hits give low values; note: nearly all actives have a fitted effect of over 65% in size;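 for activity (max response): cells grown in serum-free medium with ITS supplement; % is set by controls: 0 for no effect and ±100 for the full control effect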
Procedure, shortened: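 Compound titrations (up to 46 uM final, in DMSO) were applied to SW-13 cells for 48 h at 37C/5% CO2. Reading used CellTiter-Glo after 20 min at room temperature; fitted curves yielded IC50 and efficacy.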

[3] = Cellular viability qHTS for adrenocortical cancer (ACC) cell line NCI-H295R (AID 1963990); details: CellTiter-Glo ATP luminescence, 48 h; series mostly up to 46.1 µM; note: nearly all actives have a fitted effect of over 60% in size
Procedure, shortened: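 Readout: CellTiter-Glo luminescence, 20 min RT. Exposure: 48 h, 37C/5% CO2. Cells: NCI-H295R, ITS-DMEM serum-free. Range: up to 46 uM. Analysis: 4PL fit, IC50 plus efficacy.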
Potency is the fitted concentration of half-maximal effect.

Row | Structure (SMILES) | Potency [1] | Potency [2] | Potency [3] | activity (max response) [2]
1 | O=C(Nc1ccc(Cl)cc1)Nc1ccc(Cl)c(C(F)(F)F)c1 | 7.5 µM (active) | 2.91 µM (active) | 1.84 µM (active) | 
2 | N#Cc1ccc(COC[C@H]2O[C@@H](n3c(NCc4ccc(Cl)c(Cl)c4)nc4c(N)ncnc43)[C@H](O)[C@@H]2O)cc1 | 2.52 µM (active) and 3.32 µM (active) | 25.1 µM (active) | inactive | 
3 | CC1=C(/C=C/C(C)=C/C=C/C(C)=C\C(=O)O)C(C)(C)CCC1 | 6.61 µM (active) |  | inactive | -0.514% (inactive)
4 | CC(=O)OCC(=O)[C@@]1(O)CC[C@H]2[C@@H]3CCC4=CC(=O)CC[C@]4(C)[C@H]3C(=O)C[C@@]21C | inactive |  |  | -12.6% (inactive) and -6.75% (inactive)
5 | COc1cc2c(cc1OC)[C@@H]1CC(=O)[C@@H](CC(C)C)CN1CC2 | inactive |  |  | -4.64% (inactive)
6 | COC1CC(C(=O)c2ccc3c(N)ncc(-c4ccc(-c5cnn(C)c5)cc4)c3n2)C1 (centres undefined) | 0.296 µM (active) |  | inactive | -16.1% (inactive)
7 | O=C1NC(=O)/C(=C/c2cccc(C(F)(F)F)c2)S1 | inactive | 25.1 µM (active) |  | 
8 | COC(=O)C(c1ccccc1Cl)N1CCc2sccc2C1 (centres undefined) | inactive |  | inactive | 0.0767% (inactive)
9 | CC(C)(C)c1[nH]cnc1/C=c1\[nH]c(=O)/c(=C/c2ccccc2)[nH]c1=O | 0.0934 µM (active) | 0.0398 µM (active) |  | 
10 | CCN1CCN(Cc2ccc(NC(=O)c3ccc(C)c(/C=C/c4cnc5[nH]ccc5c4OC)c3)cc2C(F)(F)F)CC1 | 20.6 nM (active) and 83.3 nM (active) | 3.16 µM (active) | 6.31 µM (active) | 
11 | Cc1ccc(NC(=O)c2ccc3c(c2)OCCO3)cc1NC(=O)c1ccc2nc(OCCN3CCCC3)ccc2c1 | 0.0229 µM (active) | 0.802 µM (active) |  | 
12 | CCOC(=O)[C@@](C)(N)Cc1ccc(O)c(O)c1 | inactive |  | inactive | -4.97% (inactive)
13 | CC(C)(Oc1ccc(CCNC(=O)c2ccc(Cl)cc2)cc1)C(=O)O | inactive |  | inactive | -0.538% (inactive)
14 | CN1CC[C@H](c2c(O)cc(O)c3c(=O)cc(-c4ccccc4Cl)oc23)[C@H](O)C1 | 0.299 µM (active) | 0.184 µM (active) |  | 
15 | O[C@@H](c1cc(C(F)(F)F)nc2c(C(F)(F)F)cccc12)[C@H]1CCCCN1 | 9.44 µM (active) | 16.4 µM (active) | 5.17 µM (active) | 
16 | CCc1nnc(NS(=O)(=O)c2ccc(N)cc2)s1 | inactive |  | inactive | 4.19% (inactive)
17 | COC(=O)C1=C(C)NC(c2ncc(F)cc2F)=N[C@@H]1c1ccc(F)cc1Cl | 20.9 µM (active) |  | inactive | -20.4% (inactive)
18 | CC(CNC1CCCCC1)OC(=O)c1ccccc1 (centres undefined) | inactive |  | inactive | -5.58% (inactive)
19 | Nc1cc(-c2ccncc2)c[nH]c1=O | inactive |  | inactive | 2.68% (inactive)
20 | NS(=O)(=O)c1ccc(Cc2c(-c3cccc(-c4ccccc4)c3)nn(-c3nc(C(=O)O)cs3)c2CC2CC2)cc1 | 10.5 µM (active) | 31.6 µM (active) |  | 

Row | Structure (SMILES) | Potency [1] | Potency [2] | Potency [3] | activity (max response) [2]
21 | COc1cc(NC(C)CCCN)c2ncccc2c1 (centres undefined) | 5.31 µM (active) | 4.61 µM (active) | 8.2 µM (active) | 
22 | NC(=O)c1cc(F)cc2c1C(=O)N(C1CCN(C3CCC(F)(F)CC3)CC1)C2 | inactive |  |  | -0.81% (inactive)
23 | C[C@@H](Nc1cc(F)cc(F)c1)c1cc(C(=O)N(C)C)cc2c(=O)cc(N3CCOCC3)oc12 | 2.31 µM (active) and 6.61 µM (active) |  |  | -10.8% (inactive)
24 | CCN(CC)CCSC(=O)C(c1ccccc1)c1ccccc1 | inactive |  |  | -19.1% (inactive)
25 | N#Cc1cc(NC(=O)C(=O)O)c(Cl)c(NC(=O)C(=O)O)c1 | inactive |  | inactive | 14% (inactive)
26 | NS(=O)(=O)c1cc2c(cc1Cl)CN(C1CCCCC1)C2=O | inactive |  |  | 0.796% (inactive)
27 | CC(Nc1ncnc2nc[nH]c12)c1cc2cccc(Cl)c2c(=O)n1-c1ccccc1 (centres undefined) | 2.59 µM (active) |  |  | -2.7% (inactive)
28 | CO[C@H]1/C=C/O[C@@]2(C)Oc3c(C)c(O)c4c(O)c(c(/C=N/N5CCN(C)CC5)c(O)c4c3C2=O)NC(=O)/C(C)=C\C=C\[C@H](C)[C@H](O)[C@@H](C)[C@@H](O)[C@@H](C)[C@H](OC(C)=O)[C@@H]1C | 18.6 µM (active) |  |  | -27.5% (inactive)
29 | COc1cc([C@H]2Oc3cc([C@H]4Oc5cc(O)cc(O)c5C(=O)[C@@H]4O)ccc3O[C@@H]2CO)ccc1O | 18.6 µM (active) |  | inactive | 11.7% (inactive) and -16.7% (inactive)
30 | COc1ccc(C(=O)c2ccccc2O)c(O)c1 | 9.44 µM (active) |  | inactive | 11.3% (inactive)
31 | CCOC(=O)N[C@@H]1CC[C@@H]2[C@@H](C1)C[C@H]1C(=O)O[C@H](C)[C@H]1[C@H]2/C=C/c1ccc(-c2cccc(F)c2)cn1 | 13.2 µM (active) |  | inactive | -18% (inactive)
32 | CN1CCC(=C2c3ccccc3Sc3ccccc32)CC1 | 16.8 µM (active) | 23.1 µM (active) | 8.2 µM (active) | 
33 | Nc1cccc2c1CN([C@H]1CCC(=O)NC1=O)C2=O | inactive |  | inactive | -17.5% (inactive)
34 | C[n+]1cc2c3c(ccc2c2ccc4cc5c(cc4c21)OCO5)OCO3 | 1.3 µM (active) | 2.24 µM (active) | 1.42 µM (active) | 
35 | COc1cc(OC)c(/C=C/S(=O)(=O)Cc2ccc(OC)c(OP(=O)(O)O)c2)c(OC)c1 | 0.0148 µM (active) | 0.0398 µM (active) | 0.0282 µM (active) | 
36 | N#Cc1ccc(C2CCCc3cncn32)cc1 (centres undefined) | inactive |  | inactive | -11.9% (inactive)
37 | Cc1cc(-c2cc(OC(=O)c3ccccc3)ccc2Cl)cc2nnc(Nc3ccc(OCCN4CCCC4)cc3)nc12 | 1.59 µM (active) |  | inactive | 9.34% (inactive)
38 | O=C(OCc1ccccc1)c1ccccc1 | inactive |  | inactive | -7.64% (inactive)
39 | Clc1ccccc1CN1CCc2sccc2C1 | 18.8 µM (active) |  | inactive | 1.55% (inactive)
40 | C[C@@H]1C(=O)OC2[C@H](O)[C@]34[C@H]5C[C@@H](C(C)(C)C)[C@]36[C@@H](OC(=O)[C@@H]6O)O[C@@]4(C(=O)O5)[C@]21O (some centres undefined) | inactive |  | inactive | 5.05% (inactive)

Row | Structure (SMILES) | Potency [1] | Potency [2] | Potency [3] | activity (max response) [2]
41 | COc1cc2nc(-c3cc(F)ccc3O)nc(N[C@@H]3CNC[C@H]3C(C)(C)O)c2cc1OC | 11.6 nM (active) and 5.3 nM (active) | 6.31 µM (active) | 6.31 µM (active) | 
42 | CS(=O)(=O)c1ccc(-c2nnc(/C=C/c3nnc(-c4ccc(C#N)cc4)o3)n2-c2ccccc2Cl)nc1 | 14.8 µM (active) |  | inactive | -6.81% (inactive)
43 | Cc1cc(OI)c(C(C)C)cc1-c1cc(C(C)C)c(OI)cc1C | inactive |  | inactive | 11.4% (inactive)
44 | CO[C@@H]1[C@@H](O)[C@H](O)[C@@H](n2c3c(Cl)cccc3c3c4c(c5c6cccc(Cl)c6[nH]c5c32)C(=O)NC4=O)O[C@H]1CO | 0.742 µM (active) | 0.316 µM (active) | 5.62 µM (active) | 
45 | C[C@]12CCC(=O)C=C1CC[C@@H]1[C@@H]2[C@@H](O)C[C@@]2(C)[C@H]1CC[C@]2(O)C(=O)COC(=O)CCC(=O)O | inactive |  | inactive | 3.9% (inactive)
46 | CC1(C)CC[C@]2(C(=O)O)CC[C@]3(C)C(=CC[C@@H]4[C@@]5(C)C[C@@H](O)[C@H](O)C(C)(C)[C@@H]5CC[C@]43C)[C@@H]2C1 | 18.6 µM (active) |  | inactive | -1.16% (inactive)
47 | Fc1cccc(-n2cnc3c(NCc4nc5c(F)c(F)ccc5[nH]4)nc(N4CCOCC4)nc32)c1 | 0.186 µM (active) | 0.112 µM (active) | 0.447 µM (active) | 
48 | CC(=O)O[C@]1(C(C)=O)CC[C@H]2[C@@H]3C=C(Cl)C4=CC(=O)[C@@H]5C[C@@H]5[C@]4(C)[C@H]3CC[C@@]21C | 14.6 µM (active) |  | inactive | -7.85% (inactive) and -11.2% (inactive)
49 | CC(C)=CCC/C(C)=C/CC/C(C)=C/C(=O)OCC(=O)[C@@]1(O)CC[C@H]2[C@@H]3CCC4=CC(=O)C=C[C@]4(C)[C@H]3[C@@H](O)C[C@@]21C | 9.44 µM (active) |  | inactive | 9.99% (inactive)
50 | CCOc1ccc2ccccc2c1C(=O)N[C@@H]1C(=O)N2[C@@H]1SC(C)(C)[C@@H]2C(=O)O | inactive |  | inactive | 2.64% (inactive)
51 | Cc1c(F)cc2c(=O)c(C(=O)O)cn3c2c1CCC3C (centres undefined) | inactive |  | inactive | -2.48% (inactive)
52 | CC(C)n1ncnc1-c1cn2c(n1)-c1ccc(O[C@@H](C)C(N)=O)cc1OCC2 | 4.68 µM (active) |  | 0.631 µM (active) | -4.9% (inactive)
53 | Cc1onc(-c2ccccc2)c1-c1ccc(S(N)(=O)=O)cc1 | 14.8 µM (active) |  | inactive | -10.6% (inactive) and -23.5% (inactive)
54 | c1cnc(N2CCN(Cc3ccc4c(c3)OCO4)CC2)nc1 | inactive |  | inactive | 6.56% (inactive)
55 | CCOC(=O)NNc1nncc2ccccc12 | inactive |  | inactive | 4.25% (inactive)
56 | CCCCNc1ccc(C(=O)OCCN(C)C)cc1 | inactive |  | inactive | 4.21% (inactive)
57 | COc1nc(OCc2cccc(-c3ccccc3)c2C)ccc1CNCCNC(C)=O | 3.72 µM (active) | 7.94 µM (active) | 6.31 µM (active) | 
58 | COc1ccc2[nH]c(C(=O)N3CCC(CC(C)(C)O)CC3)cc2c1 | 18.6 µM (active) |  | inactive | -4.14% (inactive)
59 | Cc1cc(C)nc(NS(=O)(=O)c2ccc(N)cc2)n1 | inactive |  | inactive | 6.1% (inactive)
